The nature of this assay: M. tuberculosis growth inhibition, HTS (AID 1259417).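 Also: bacteria grown with compound for 5 days at 37 °C.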 As to conditions: stronger effect = higher value, concentration not given here.
Setting [1] is: M. tuberculosis DsRed fluorescence growth inhibition.
Where [2] appears, read: M. tuberculosis growth inhibition.

Molecules are shown by their SMILES. About 760 (69%) of roughly 1,100 compounds were called active. No rule for the calls is given here. The set was probably picked from earlier hits. The list shows a part of the results.

As a reminder, the inhibition is the drop in the measured response relative to a control, in per cent. As to `Cc1ccc(S(=O)(=O)NC(=O)Oc2cccc3cccnc23)cc1`, the inhibition by setting is: under setting [1], -0.272% (inactive); under setting [2], -10.4%.
Turning to `CCn1c2ccccc2c2cc(CN3CCC(N4CCN(c5ccccc5)CC4)CC3)ccc21`, the inhibition by setting is: under setting [1], -3.76% (inactive); under setting [2], -28%.
Turning to `COC(=O)C(C)Oc1ccc(-c2nccc(-c3cccs3)n2)cc1` (stereo unspecified), the inhibition by setting is: under setting [1], 43.6% (active); under setting [2], 69.4%.
The matching figures for `COc1ccc(Cc2nnc(SCC(=O)NCCc3ccccc3)o2)cc1`: 98% (active) and 96.2%.
For `Cc1ccc(-c2nnc(NC(=O)C3CC3)o2)c(C)c1` the same measures were 49.6% (active) and 76.4%.
For `O=C(CC12CC3CC(CC(C3)C1)C2)Nc1cccc(Cl)c1` the same measures were 64.1% (active) and 34.5%.
As to `O=C(Nc1ccccc1Br)c1ccc([N+](=O)[O-])o1`, the inhibition is 64% (active) under setting [1] and 42.2% under setting [2].
`CCOc1ccc(OCC(=O)Nc2cc(C)cc(C)c2)cc1`: the inhibition is, setting by setting: under setting [1], 2.08% (active); under setting [2], 38.4%.
For `O=C(NCc1nnc2c3ccccc3c(-c3ccccc3)nn12)c1ccc(Cl)cc1` the same measures were 15.3% (inactive) and -15.9%.
The matching figures for `CC(C)c1ccc(-c2csc(NC(=O)c3ccc4c(c3)OCCO4)n2)cc1`: -4.25% (inactive) and -26.1%.
On to `CCc1ccc(Oc2coc3cc(OC(C)C(=O)OC)ccc3c2=O)cc1` (stereo unspecified), for which the inhibition by setting is: under setting [1], 65.1% (active); under setting [2], 92.2%.
Take `CCOC(=O)COc1ccc(OCc2ccccc2)cc1`: the inhibition runs as follows: under setting [1], 1.21% (inactive); under setting [2], -7.23%.
For `Cc1cccc(NC(=S)NCCN2CCN(c3ccc(F)c(Cl)c3)CC2)c1C` the same measures were 9.39% (inactive) and -14%.
For `O=C(Nc1nnc(-c2ccc(Cl)s2)o1)C1CCCCC1` the same measures were 49.3% (active) and 59.3%.
The matching figures for `CCOc1ccc2ccccc2c1C(=O)Nc1sc(C)c(C)c1C(N)=O`: 9.82% (inactive) and 9.7%.
Regarding `COc1cccc(C(=O)Nc2nnc(-c3ccc(Cl)cc3)o2)c1`, the inhibition under setting [1] is 35.6% (active) and the inhibition under setting [2] was found to be 70.5%.
For `CCC(Sc1nc2ccccc2o1)C(=O)Nc1nnc(C)s1` (stereo unspecified) the same measures were 92.7% (active) and 96.2%.
For `CC(C)(C)C(=O)Nc1nnc(-c2cc(Cl)ccc2Cl)o1` the same measures were 80.9% (active) and 86.9%.
For `O=[n+]1c2ccccc2n([O-])c2ccccc21` the same measures were 98.3% (active) and 98.8%.
As to `COC(=O)CSc1nnc(-c2ccc(OC)c(OC)c2)o1`, the inhibition is, setting by setting: under setting [1], 79.2% (active); under setting [2], 92.4%.
The matching figures for `COc1ccc(CCNc2cc(C)nc3c(-c4ccccc4)c(C)nn23)cc1OC`: 98.5% (active) and 98.9%.
On to `CCc1ccc(OCC(=O)Nc2ccc(N3CCN(C(=O)c4cccs4)CC3)c(Cl)c2)cc1`, for which the inhibition is, setting by setting: under setting [1], 0.597% (inactive); under setting [2], -20.3%.
Regarding `O=C(NCCC12CC3CC(CC(C3)C1)C2)c1ccc(Br)cc1`, the inhibition is 98.8% (active) under setting [1] and 94.1% under setting [2].

(Values after PubChem BioAssay AID1259417 (TB Discovery Research, Infectious Disease Research Institute, 2018).)
